A short description of assay [1]: qHTS assay to identify small molecule agonists of the hypoxia (HIF-1) signaling pathway - cell viability counter screen (AID 1224844; calls by dose curve; also: nearly all actives have a fitted effect of over 50% in size). An outline of the steps: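 Cells (HRE-bla ME-180, 2,000 per well) sat 5 hrs at 37C, got compound for 17 hrs, were read for CCF4-AM FRET, and were finally lysed with CellTiter-Glo for a 30 min room-temperature luminescence read.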

Assay [2] is described as follows: qHTS assay to identify small molecule agonists of H2AX (AID 1224845; active = well fitted activation curve with a large enough effect in the signal ratio in the repeat runs, not every such curve was filed as active; the % refers to the signal ratio; also: potency is read from the fitted curve at half-maximal effect). An outline of the steps: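 Wild-type CHO-K1 cells, plated overnight, exposed 3hr at 37C to 15 concentrations (0.76% DMSO final). Lysed, then HTRF anti-pH2AX (S139) cryptate and anti-H2AX-d2 antibodies, 24 hr room temperature; 665/620 nm emission read.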
Assay [3] in a line: qHTS assay to identify small molecule agonists of the hypoxia (HIF-1) signaling pathway (AID 1224846; active = well fitted activation curve with a large enough effect in the signal ratio in the repeat runs, not every such curve was filed as active; the % refers to the signal ratio). An outline of the steps: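 A low-serum medium (0.5% dialyzed FBS) holding 2,000 HRE-bla ME-180 cells per well is preincubated for 5 hrs, dosed with compounds by pintool, and kept a further 17 hrs at 37C, 5% CO2 before CCF4-AM FRET detection of beta-lactamase.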
Assay [4] can be described thus: qHTS assay to identify small molecule agonists of H2AX - cell viability counter screen (AID 1224847; calls by dose curve; also: top concentration of the series differs between compounds; nearly all actives have a fitted effect of over 30% in size). In a few lines:
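CHO-K1 wt, 1000 cells/well, o/n 37C; cpds 15 conc, 3 h 37C, 0.76% DMSO; CellTiter-Glo, 30 min RT, luminescence.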

Assay [5] is described as follows: qHTS RealTime-Glo MT Cell Viability Assay in HepG2 cells - 24 hour (AID 1224867). Also: nearly all actives have a fitted effect of over 50% in size. In a few lines:
(§1)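 Luminescence read-out: viable HepG2 cells reduce a prosubstrate to a NanoLuc substrate, giving a signal proportional to live cell number. Reads taken at 0, 8, 16, 24, 32 and 40 h of compound exposure at 37 C.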

Assay [6] can be described thus: qHTS RealTime-Glo MT Cell Viability Assay in HEK293 cells - 32 hour (AID 1224868). Also: top concentration of the series differs between compounds; nearly all actives have a fitted effect of over 50% in size. An outline of the steps:
(§2)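 Nonlytic real-time viability readout: viable cells convert prosubstrate to NanoLuc substrate, giving luminescence proportional to live cell number. HEK293, 600 cells/well, compound added after 5 h, continuous culture at 37 C.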

Assay [7] is described as follows: A CellTox Green Cytotoxicity Assay to monitor cytotoxicity in HEK293 cells - 0 hour (AID 1224869). Also: nearly all actives have a fitted effect of over 50% in size. An outline of the steps:
(§3)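 Fluorescence intensity, read at 0, 8, 16, 24, 32 and 40 h of compound treatment, reflected dye binding to DNA of dead HEK293 cells; compounds (23 nL, DMSO) were added 5 h after plating cells with reagent.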

A short description of assay [8]: qHTS RealTime-Glo MT Cell Viability Assay in HepG2 cells - 40 hour (AID 1224870). Also: nearly all actives have a fitted effect of over 50% in size. An outline of the steps: (§4)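 HepG2 cells (600/well) mixed with RealTime-Glo MT reagent, settled 5 h at 37 C/5% CO2 before compound addition. Nonlytic NanoLuc luminescence from viable-cell prosubstrate reduction read repeatedly during 40 h treatment at 37 C.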
Assay [9] in a line: A CellTox Green Cytotoxicity Assay to monitor cytotoxicity in HEK293 cells - 40 hour (AID 1224871). Also: nearly all actives have a fitted effect of over 45% in size. An outline of the steps: as §3
Assay [10] in a line: qHTS RealTime-Glo MT Cell Viability Assay in HEK293 cells - 16 hour (AID 1224872). In a few lines:
as §2

Assay [11] is described as follows: qHTS RealTime-Glo MT Cell Viability Assay in HepG2 cells - 8 hour (AID 1224873). Also: nearly all actives have a fitted effect of over 55% in size. In a few lines:
as §4

Assay [12] can be described thus: A CellTox Green Cytotoxicity Assay to monitor cytotoxicity in HEK293 cells - 24 hour (AID 1224875). Also: series mostly up to about 77 µM; nearly all actives have a fitted effect of over 45% in size. An outline of the steps: as §3
Assay [13] can be described thus: A CellTox Green Cytotoxicity Assay to monitor cytotoxicity in HepG2 cells - 16 hour (AID 1224876). Also: nearly all actives have a fitted effect of over 45% in size. In a few lines: (§5)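 Using 1536-well format, dye-containing HepG2 suspension was seeded, allowed 5 h at 37 C/5% CO2, dosed by pintool with compounds, positive and negative controls, and imaged for fluorescence across 40 h.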
Assay [14] can be described thus: qHTS RealTime-Glo MT Cell Viability Assay in HepG2 cells - 32 hour (AID 1224877). Also: nearly all actives have a fitted effect of over 55% in size. An outline of the steps:
as §1

Assay [15] in a line: A CellTox Green Cytotoxicity Assay to monitor cytotoxicity in HepG2 cells - 24 hour (AID 1224878). Also: nearly all actives have a fitted effect of over 45% in size. In a few lines: as §5
Assay [16] is described as follows: A CellTox Green Cytotoxicity Assay to monitor cytotoxicity in HepG2 cells - 40 hour (AID 1224879). Also: nearly all actives have a fitted effect of over 40% in size. Also: potency is read from the fitted curve at half-maximal effect. An outline of the steps: as §5
Assay [17] is described as follows: qHTS RealTime-Glo MT Cell Viability Assay in HEK293 cells - 40 hour (AID 1224874). Also: nearly all actives have a fitted effect of over 50% in size. Conditions: RealTime-Glo luminescence; max response: stronger effect = lower value. In a few lines: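 Viable HEK293 cells reduce a cell-permeant prosubstrate; the product diffuses out and is consumed by NanoLuc in the medium to give light. Compounds went in after a 5 h incubation and plates were read over the treatment course.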

“And” between values parts separate entries of the source, which are not always exact repeats. Equal entries are not always repeated. Records with an inconclusive call do not appear. Some structures have more than one record in an assay (separate samples or runs), and their calls can disagree. The source made the active and inactive calls. Unless noted, calls follow the shape of the dose curve; as a rule, active = well fitted curve in the direction sought with a large enough effect in the repeat runs; inconclusive = weak or mixed curves; inactive = no such curve, though single readings can be large; an effect the other way counts as inactive or inconclusive.
% is scaled to controls: 0 for no effect and ±100 for the full control effect.

`CC12CC1(C)C(=O)N(c1cc(Cl)cc(Cl)c1)C2=O` (centres undefined): the Potency result in assay [1], in [2], in [4], in assay [6], in assay [7] and in [9] was “inactive” throughout. Further, the Potency entry in assay [12], in assay [13], in assay [15] and in assay [16] was “inactive” in each case. Moreover, the molecule was called inactive in assay [3], in assay [5], in assay [8], in assay [10], in [11] and in assay [14].
In the case of `CCOP(=S)(OCC)Oc1cc(C)nc(C(C)C)n1`, the Potency entry in assay [1], in [2], in assay [4], in assay [6], in assay [7] and in [9] was “inactive” each time. Moreover, the Potency entry in assay [12] and in assay [13] was “inactive” each time. Also, the molecule was called inactive in assay [3], in assay [5], in assay [8], in [10], in assay [11] and in [14]. Moreover, the Potency entry in assay [16] is “inactive and 24.5 µM (active)”.
For `CC(=O)/C=C/c1ccccc1`, the Potency result in [1], in [2], in [6], in assay [7], in assay [9] and in assay [12] was “inactive” in each case. Also, the Potency entry in assay [13] and in assay [16] was “inactive” in each case. Besides, the result in assay [3], in [5], in assay [8], in [10], in assay [11] and in assay [14] was inactive. Further, the max response in assay [17] is 7.83% (inactive) and 3.04% (inactive) and 5.74% (inactive).
For `c1ccc2c(c1)CCCC2`, the Potency entry in assay [1], in [2], in [4], in assay [6], in assay [7] and in assay [9] was “inactive” throughout. In addition, the Potency entry in assay [12], in assay [13], in assay [15] and in [16] was “inactive” each time. The call in assay [3], in [5], in [8], in assay [10], in assay [11] and in [14] was inactive.
`O=C(O)CCCc1ccc(N(CCCl)CCCl)cc1`: the Potency entry in [1], in assay [4], in [7], in [9], in assay [12] and in assay [13] was “inactive” in each case. The Potency result in assay [16] was “inactive”. Also, the Potency in assay [2] is 56.9 µM (active). Further, the molecule was called inactive in assay [3], in assay [5], in [8], in assay [10], in assay [11] and in [14].
With `CCCCCCCCCCCCCCCCCC(=O)O`, the Potency entry in assay [1], in assay [2], in assay [6], in [7], in [9] and in assay [12] was “inactive” each time. Besides, the Potency entry in assay [13], in assay [15] and in assay [16] was “inactive” each time. For the same molecule, the call in assay [3], in assay [5], in assay [8], in [10], in [11] and in [14] was inactive. The max response in assay [17] is 2.01% (inactive) and -1.45% (inactive) and 0.984% (inactive).
Take `CN(C)C(=O)C(c1ccccc1)c1ccccc1`: the Potency entry in assay [1], in assay [2], in [6], in assay [7], in assay [9] and in assay [12] was “inactive” each time. The Potency result in [13], in assay [15] and in [16] was “inactive” throughout. Moreover, the molecule was called inactive in assay [3], in assay [5], in [8], in assay [10], in [11] and in [14]. In assay [17], the max response was 1.04% (inactive) and -0.357% (inactive).
`C=CC(=O)OCCCCCC(C)C`: the Potency result in [1], in assay [2], in assay [4], in assay [6], in [7] and in assay [9] was “inactive” in each case. Besides, the Potency result in [12], in assay [13], in assay [15] and in [16] was “inactive” throughout. The molecule was called inactive in assay [3], in assay [5], in [8], in assay [10], in [11] and in assay [14].
As to `CNC(=O)O/N=C/C(C)(C)S(C)=O` (centres undefined), the Potency result in assay [1], in assay [2], in assay [4], in assay [6], in [7] and in assay [9] was “inactive” throughout. Moreover, the Potency result in [12], in assay [13] and in [16] was “inactive” each time. Besides, the call in assay [3], in assay [5], in assay [8], in assay [10], in assay [11] and in assay [14] was inactive.
`CCCOC(=O)c1ccccc1C(=O)OCCC`: the Potency result in assay [1], in assay [2], in [6], in assay [7], in assay [9] and in assay [12] was “inactive” each time. The Potency entry in [13] and in assay [16] was “inactive” in each case. The outcome in assay [3], in assay [5], in assay [8], in [10], in assay [11] and in assay [14] was inactive. Also, the max response in assay [17] is 0.157% (inactive) and 0.878% (inactive).

For the origin of these results see PubChem BioAssay (Tox21).
